Active and inactive are the calls of the source. Unless noted, the rule behind the calls is not given here.
Tests used:
[1] = A549 cell viability effects, profiling panel, calcein-AM fluorescence, 48 h, basal (AID 1162); settings: higher = more signal; note: test concentration not given here
[2] = adipocyte viability effects, profiling panel, cell-based, 3T3-L1 adipocytes, calcein-AM fluorescence, 48 h, basal (AID 1163); settings: 3T3-L1 adipocytes viability, higher = more signal; note: test concentration not given here
[3] = HepG2 cell viability effects, profiling panel, calcein-AM fluorescence, 48 h, basal (AID 1164); settings: higher = more signal; note: test concentration not given here
[4] = MM1S cell viability effects, profiling panel, calcein-AM fluorescence, 48 h, basal (AID 1165); settings: higher = more signal;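 note: viability of MM1S multiple myeloma cells under basal unstimulated conditions; test concentration not given here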
[5] = basal RPMI8226 viability, no added stimulus, profiling panel, cell-based, calcein-AM fluorescence, 48 h, PK04 Diversity Set (AID 1166); settings: RPMI8226 myeloma viability, higher = more signal;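 note: cells grown under basal conditions without added stimulus; test concentration not given here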
[6] = basal HepG2 mitochondrial membrane potential changes, profiling panel, cell-based, JC-1 fluorescence, 24 h, 100 nL compound (AID 1167); settings: higher = more signal; note: test concentration not given here
[7] = basal 3T3-L1 adipocyte mitochondrial potential changes, profiling panel, cell-based, JC-1 fluorescence, 3T3-L1 adipocytes, 24 h, 100 nL compound (AID 1168); settings: JC-1 mitochondrial fluorescence, higher = more signal, called active from +8 up or from −8 down; note: test concentration not given here
[8] = basal RPMI8226 mitochondrial membrane potential changes, profiling panel, cell-based, JC-1 fluorescence, 24 h, 100 nL compound (AID 1169); settings: RPMI8226 myeloma, JC-1 mitochondrial potential fluorescence, higher = more signal; note: test concentration not given here
[9] = basal MM1S mitochondrial membrane potential changes, profiling panel, cell-based, JC-1 fluorescence, 24 h, 100 nL compound (AID 1170); settings: higher = more signal; note: test concentration not given here
[10] = A549 lung cancer cell viability effects, profiling panel, resazurin fluorescence, 24 h, PK04 Diversity Set (AID 1171); settings: higher = more signal, called active from +8 up or from −8 down; note: test concentration not given here
[11] = HepG2 liver cancer cell viability effects, profiling panel, resazurin fluorescence, 24 h, PK04 Diversity Set (AID 1172); settings: higher = more signal; note: test concentration not given here
[12] = basal S. cerevisiae growth modulation, no modifier, primary screen, OD600, strain BY4716, 24 h, basal condition (AID 1173); settings: OD600, 24 h, higher = more signal, called active from +8 up or from −8 down
[13] = MM1S myeloma cell viability, profiling panel, resazurin fluorescence, basal, 24 h, PK04 Diversity Set (AID 1174); settings: higher = more signal, called active from +8 up or from −8 down;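 note: MM1S multiple myeloma cell line; test concentration not given here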
[14] = target: Dihydroorotate dehydrogenase (quinone), mitochondrial (Plasmodium falciparum (isolate 3D7)) (UniProt Q08210); assay: PfDHODH enzyme inhibitors, primary screen, biochemical, C-terminal His tag, absorbance 600 nm (AID 1175); settings: DCIP absorbance 600 nm, higher = more signal, called active from +8 up or from −8 down;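 note: recombinant parasite enzyme with a five histidine tag at its C terminus; test concentration not given here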
[15] = P. aeruginosa biofilm formation inhibitors, primary screen, strain PAO1, LB-PBS medium, absorbance 600 nm (AID 1176); note: test concentration not given here; settings: P. aeruginosa PAO1 growth/biofilm, A600, 12 h; higher = more signal
[16] = S. cerevisiae RM11-1a growth modifiers, primary screen, strain RM11-1a, OD600, basal, 24 h (AID 1177); settings: OD600, 24 h, higher = more signal, called active from +8 up or from −8 down;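 note: cultures grown under basal conditions with no added stressor; test concentration not given here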
[17] = E. coli acrAB mutant growth effects, primary screen, E. coli filamentation inducers, strain DRC39, OD650, 24 h (AID 1178); settings: higher = more signal, called active from +8 up or from −8 down;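 note: growth measured as culture turbidity by optical density at 650 nm; test concentration not given here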
[18] = E. coli acrAB mutant growth effects, primary screen, E. coli filamentation inducers, strain DRC39, OD650, 48 h (AID 1179);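 note: screen aims at cell division blockers that make cells filament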; settings: E. coli DRC39 delta-acrAB growth, higher = more signal, called active from +8 up or from −8 down
[19] = RPMI8226 myeloma cell viability, profiling panel, resazurin fluorescence, basal, 24 h, PK04 Diversity Set (AID 1180); settings: higher = more signal;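 note: RPMI8826 multiple myeloma cell line at 5000 cells per well; test concentration not given here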
[20] = target: E3 ubiquitin-protein ligase XIAP (Homo sapiens) (UniProt P98170); assay: XIAP binders, primary screen, biophysical, small-molecule microarray, fluorescence 635 nm (AID 1181); settings: small-molecule microarray binding, higher = more signal;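 note: score merges 667 nm emission and signal to noise over triplicate slides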
Chain of E3 ubiquitin-protein ligase XIAP (Homo sapiens) (P98170 whole entry, looked up): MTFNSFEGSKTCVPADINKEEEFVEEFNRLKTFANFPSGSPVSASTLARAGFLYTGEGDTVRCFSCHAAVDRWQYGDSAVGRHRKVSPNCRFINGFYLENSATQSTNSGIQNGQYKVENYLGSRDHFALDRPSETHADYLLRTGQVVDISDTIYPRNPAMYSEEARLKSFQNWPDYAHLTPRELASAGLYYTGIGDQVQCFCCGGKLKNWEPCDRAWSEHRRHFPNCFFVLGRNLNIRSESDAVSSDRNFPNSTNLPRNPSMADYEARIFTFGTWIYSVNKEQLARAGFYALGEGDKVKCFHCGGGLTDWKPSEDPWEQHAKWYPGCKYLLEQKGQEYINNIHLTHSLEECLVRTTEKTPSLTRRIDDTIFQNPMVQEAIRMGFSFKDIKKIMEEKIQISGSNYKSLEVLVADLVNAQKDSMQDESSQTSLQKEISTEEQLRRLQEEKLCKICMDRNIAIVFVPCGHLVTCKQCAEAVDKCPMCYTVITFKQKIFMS

Chain of Dihydroorotate dehydrogenase (quinone), mitochondrial (Plasmodium falciparum (isolate 3D7)) (Q08210 whole entry, looked up): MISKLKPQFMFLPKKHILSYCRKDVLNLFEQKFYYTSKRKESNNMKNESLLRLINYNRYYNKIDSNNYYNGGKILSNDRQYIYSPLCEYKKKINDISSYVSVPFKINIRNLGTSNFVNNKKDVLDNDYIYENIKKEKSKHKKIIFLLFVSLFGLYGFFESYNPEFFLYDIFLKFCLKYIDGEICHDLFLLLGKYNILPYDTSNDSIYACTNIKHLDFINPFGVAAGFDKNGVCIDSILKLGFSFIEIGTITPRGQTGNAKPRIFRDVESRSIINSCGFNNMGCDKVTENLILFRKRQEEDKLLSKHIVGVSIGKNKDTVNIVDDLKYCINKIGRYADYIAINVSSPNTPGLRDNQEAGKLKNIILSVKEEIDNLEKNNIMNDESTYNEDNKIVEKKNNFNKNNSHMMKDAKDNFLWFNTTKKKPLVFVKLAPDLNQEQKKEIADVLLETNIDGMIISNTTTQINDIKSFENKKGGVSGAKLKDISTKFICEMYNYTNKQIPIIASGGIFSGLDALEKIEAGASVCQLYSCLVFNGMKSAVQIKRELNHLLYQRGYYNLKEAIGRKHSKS

Row | Structure (SMILES) | z-score [1] | z-score [2] | z-score [3] | z-score [4] | z-score [5] | z-score [6] | z-score [7] | z-score [8] | z-score [9] | z-score [10] | z-score [11] | z-score [12] | z-score [13] | composite z-score [14] | z-score [15] | z-score [16] | z-score [17] | z-score [18] | z-score [19] | composite z-score [20]
1 | OCCCC1=CC(c2ccc(CN3CCCC3)cc2)N(Cc2sc3ccccc3c2Cl)CC1 (stereo not given) | 0.48 | -0.301 | 0.212 | -3.45 | -3.64 | 3.4 | 0.0544 (inactive) | -0.252 | -0.356 | 0.341 (inactive) | -0.516 | -7.47 (inactive) | -0.846 (inactive) | 0.721 (inactive) | 0.367 (inactive) | 0.922 (inactive) | -0.365 (inactive) | -1.05 (inactive) | 0.234 | 0.0623
2 | COC(=O)c1nc2oc1CC[C@@H](CO)NC(=O)N(C)Cc1cnnn1C[C@H](Cc1ccccc1)NC2=O | 0.0656 | -0.65 | 0.537 | 1.01 | 0.529 | 0.912 | 1.25 (inactive) | -0.912 | -0.511 | 0.634 (inactive) | 0.841 | -1.07 (inactive) | 1.09 (inactive) | -0.288 (inactive) | 0.383 (inactive) | 0.477 (inactive) | 0.218 (inactive) | 1.12 (inactive) | 1.47 | -0.148
3 | O=C1O[C@H](c2ccccc2)[C@H](c2ccccc2)N2[C@H]1[C@@H](C(=O)N1CCN(c3ncccn3)CC1)[C@]1(C(=O)Nc3ccc(C#CC4(O)CCCCCC4)cc31)[C@H]2c1ccc(OCCO)cc1 | 0.282 | 1.11 | 0.473 | -0.699 | 0.148 | -1.73 | -0.309 (inactive) | -0.618 | -0.87 | 0.746 (inactive) | 0.204 | 1.82 (inactive) | -0.484 (inactive) | -0.884 (inactive) | 3.52 (inactive) | 3.34 (inactive) | -0.427 (inactive) | -0.0689 (inactive) | 0.478 | 0.258
4 | CCCC[C@@H]1C[C@H]1[C@@H](NC(=O)c1cccs1)c1ccc(C(F)(F)F)cc1 | -1.36 | -0.249 | -0.655 | -0.771 | -1.47 | -1.04 | -1.23 (inactive) | 0.404 | -0.917 | 0.724 (inactive) | -0.117 | 1.95 (inactive) | -0.6 (inactive) | 0.322 (inactive) | 0.771 (inactive) | 1.83 (inactive) | -0.82 (inactive) | -0.734 (inactive) | -0.601 | 0.0408
5 | CCOC(=O)c1ccc(NC(=O)O[C@H]2[C@H](OC(=O)Nc3ccc4c(c3)OCO4)[C@H](OC(=O)Nc3ccc4c(c3)OCO4)[C@@H](OC)O[C@@H]2CO)cc1 | -0.83 | 0.529 | -1.02 | -0.982 | -1.21 | -0.691 | -0.289 (inactive) | -0.576 | -1.09 | -0.824 (inactive) | -1.09 | 1.12 (inactive) | -1.55 (inactive) | -0.57 (inactive) | 0.95 (inactive) | 1.57 (inactive) | 1.11 (inactive) | 0.311 (inactive) | -1.36 | 0.32
6 | NCCCCCCNC(=O)[C@@H]1C[C@@H]2C(=O)N[C@@H](CCCCN)C(=O)N2[C@@H]1c1cccc(OCCO)c1 | 0.892 | -0.452 | 0.514 | 0.835 | 0.986 | 0.0199 | 0.759 (inactive) | -0.639 | -0.451 | 0.551 (inactive) | 1.1 | 0.0813 (inactive) | 0.193 (inactive) | 0.169 (inactive) | -0.931 (inactive) | 0.58 (inactive) | 0.398 (inactive) | 0.756 (inactive) | 0.685 | 2.72
7 | COCCOC(=O)N1C(=O)[C@@]2(c3cc(C#CC4=CCCCC4)ccc31)[C@H](c1ccccc1OCCO)N1[C@H](c3ccccc3)[C@H](c3ccccc3)OC(=O)[C@H]1[C@@H]2C(=O)N1CCCCCCC1 | -2.1 | 0.443 | -0.599 | -2.38 | -2.38 | 0.737 | 0.262 (inactive) | -0.934 | -1.31 | 0.0309 (inactive) | 0.133 | 1.86 (inactive) | -4.58 (inactive) | 0.668 (inactive) | 0.365 (inactive) | 2.01 (inactive) | 0.105 (inactive) | -1.32 (inactive) | -3.11 | -0.0663
8 | COCCOC(=O)N1C(=O)[C@@]2(c3cc(C#CC4=CCCCC4)ccc31)[C@H](C(N)=O)[C@H]1C(=O)O[C@H](c3ccccc3)[C@H](c3ccccc3)N1[C@@H]2c1ccccc1OCCO | -2.23 | 0.619 | -3.63 | -3.29 | -3.99 | -2.49 | 2.7 (inactive) | -0.819 | -1.6 | -2.57 (inactive) | -2.76 | 0.132 (inactive) | -4.34 (inactive) | -0.295 (inactive) | 2.21 (inactive) | 1.23 (inactive) | -1.4 (inactive) | -1.23 (inactive) | -5.78 | 0.0899
9 | CC(C)(C)OC(=O)CC[C@]1(C(=O)NCc2ccccc2)N=C(c2ccc(OCCCO)cc2)O[C@H]1c1ccccc1CN=[N+]=[N-] | 0.858 | -0.0665 | 2.17 | -0.863 | 0.213 | 1.17 | 0.0993 (inactive) | -0.518 | -0.773 | -0.768 (inactive) | -1.08 | 0.103 (inactive) | -1.49 (inactive) | 0.281 (inactive) | 0.702 (inactive) | 0.53 (inactive) | 0.414 (inactive) | 0.391 (inactive) | -0.551 | 0.0942
